93 compounds from PubChem BioAssay AID1578 (Sanford-Burnham Center for Chemical Genomics, 2009) can be followed below.

By inhibition is commonly meant the change of the read-out against control, counted positive when it falls.

Among all 290,000 compounds or so, about 3,000 (1%) were called active. Shown is part of a subset that was picked to be rich in actives. A number with no mark means an inactive call. Cut-off read from the data, not from the text of the source: active = inhibition mostly above about 36% (no sharp cut-off); inactive = mostly below about 34%.

The nature of this experiment: inhibition of NOD1-driven NF-kB reporter – cell-based, luminescence, uHTS, primary screen (AID 1578).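 Note: HEK-293T reporter cells stimulated with the NOD1 agonist gamma-tri-DAP.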 Particulars: NOD1-driven NF-kB luciferase reporter cells, at 4 µM, active compounds read high.
As for `O=[N+]([O-])c1ccc(Sc2n[nH]c(-c3ccncc3)n2)nc1`, the inhibition was -10.2%.
Take `O=S(=O)(Nc1ccc(N2CCOCC2)cc1)c1cccs1`: the inhibition is -20.1%.
The figure for `CCCCCCC(=O)Nc1ccc(Cl)cn1` is -24.4%.
For `O=C(NC1=C(NC2CCS(=O)(=O)C2)C(=O)c2ccccc2C1=O)c1ccccc1` (stereo not drawn) the value was 104% (active).
For `O=C(c1ccc(Cn2c(=O)[nH]c3ccccc3c2=O)cc1)N1CCN(c2ccccn2)CC1` the value was -8.3%; for `O=C(COC(=O)c1ccc(Cl)c([N+](=O)[O-])c1)NC1CCCC1`, 3.2%.
In the case of `Cc1ccc(S(=O)(=O)NC(Cc2ccccc2)C(=O)NN)cc1` (stereo not drawn), the inhibition was -27.9%.
Regarding `COc1cccc(NC(=O)Nc2cccn(Cc3ccccc3)c2=O)c1`, the inhibition was -11%.
The figure for `CCOCCc1nnc(NC(=O)C(C)Oc2ccccc2)s1` (stereo not drawn) is -60.4%; for `Cc1cccc(NC(=O)NCC2CCN(c3ccc(S(=O)(=O)N4CCOCC4)cc3)CC2)c1` it is -10.9%; for `COc1ccc(-n2c(C)cc(/C=C3/SC(=S)N(C)C3=O)c2C)cc1` it is -25.3%.
For `CC1=NNC(=O)C1C(c1ccc(Cl)cc1)C(C#N)C#N` (stereo not drawn), the inhibition was -7.3%.
For `COc1ccc(CCn2c(C)c(C(C)=O)c(C(C)=O)c2C)cc1OC` the value was -23.3%; for `O=C(NC(=S)NCCO)c1sc2ccccc2c1Cl`, -51.4%.
For `CCOC(=O)N1CCC(NC(=S)Nc2ccc3nc(N4CCN(CC)CC4)cc(C)c3c2)CC1` the value was 48.8% (active); for `CCC(=O)Nc1ccc(N2CCCCC2)cc1`, 0.2%.
For the compound `CCSc1nnc(NC(=O)c2cccc(S(=O)(=O)N(C)c3ccccc3)c2)s1`, the inhibition is -5.2%.
For `O=c1cc(C(F)(F)F)oc2c1ccc1ccccc12` the value was -3.4%; for `O=C(NCc1ccccn1)c1cccc(NS(=O)(=O)c2cccc(F)c2)c1`, -15.2%; for `CCc1ccc(-c2nn(-c3ccccc3)cc2C2SCC(=O)N2Cc2ccco2)cc1` (stereo not drawn), 11.4%.
The figure for `CCOC(=O)C1=C(C)N=C2c3ccccc3C(=O)C2C1c1ccc(Cl)cc1` (stereo not drawn) is 16.6%; for `O=[N+]([O-])c1ccc(/C=C/c2ccc3ccccc3n2)cc1` it is -12.9%; for `CCN(CC)Cc1c(O)ccc2c([N+](=O)[O-])c(C)n(-c3ccc(OC)cc3)c12` it is -5.7%.
For `O=C(Nc1nc2ccccc2n1CCOc1ccccc1)c1ccco1` the value was 35.8%.
Consider `CCn1c(C)nc2cc(NC(=O)Nc3cccc(C(C)=O)c3)ccc21`, for which the inhibition was 27.9% (active).
For `CCOC(=O)C1=C(N)Oc2cc(O)ccc2C1c1cccc([N+](=O)[O-])c1` (stereo not drawn) the value was 41.2%; for `O=C(C[N+]1(CC#Cc2ccccc2)CCOCC1)c1ccccc1`, -26.9%; for `O=C(Nc1ccncc1)c1c(F)c(F)c(F)c(F)c1F`, 11%.
For `O=c1c2c([nH]c3ccccc13)C(=C1CCCC1)CC2` the value was 2.8%; for `C=CCC1(CC=C)CCCN1C(=O)c1cc(COc2cccc(OC)c2)on1`, 0.2%.
As for `O=C(NCc1ccccc1)C1=C[C@@H](C2CC2)C[C@@H](OCCCCO)O1`, the inhibition is -27.5%.
Turning to `Cc1cc(CNC(=O)c2cccc([N+](=O)[O-])c2C)c2ccccc2n1`, the inhibition was 2.7%.
The figure for `Cc1ccc(NC(=O)Cn2c(=O)cnc3ccccc32)cc1S(=O)(=O)N(C)C` is -22.2%.
For `C/C(=N\Nc1ccc(C(=O)O)cc1)c1ccc(Br)cc1` the value was 5%.
For `CCc1ccc(N2CC(C(=O)Nc3nc4ccc(S(C)(=O)=O)cc4s3)CC2=O)cc1` (stereo not drawn) the value was 0.5%; for `CC(NC(=O)CCl)c1ccc(Cl)c(Cl)c1` (stereo not drawn), 93.1% (active).
For `CN(C)c1ccc(/C=C2\C(=N)N3N=C(CC(=O)N4CCCC4)SC3=NC2=O)cc1Br`, the inhibition is -16.4%.
The figure for `COC(=O)c1cn(NC(=O)c2ccc([N+](=O)[O-])cc2Cl)c(=O)c2ccccc12` is -35.6%.
As to `COc1ccc(C(=O)NC(=S)NNC(=O)[C@H]2C[C@@H]2c2ccccc2)cc1OC`, the inhibition was -2.6%.
The figure for `Nc1ccccc1Nc1ccccc1` is 48.8%; for `Nc1c(Br)c(=O)[nH]c(=O)n1-c1ccccc1` it is 6.9%.
On to `O=C(Nc1ccccc1F)C1CCN(C(=O)NCc2ccccc2)CC1`, for which the inhibition is -18%.
For `O=C(N/N=C/c1ccoc1)c1ccccc1` the value was 20.3%.
As for `Cc1ccc(N=Cc2nc(-c3ccc(C)cc3)oc2O)cc1`, the inhibition is 21.9%.
The figure for `Cc1c(-c2ccccc2)sc2nc[nH]c(=S)c12` is -35.9%; for `CS(=O)(=O)c1nc(-c2ccccc2)cc(-c2ccccc2)c1C#N` it is 68.3% (active); for `COc1nc(OC)nc(Oc2ccc(Cl)cc2[N+](=O)[O-])n1` it is 0.6%.
`COc1ccc2c(/C=N/NS(=O)(=O)c3ccc(C)cc3)c[nH]c2c1`: the inhibition was -6.6%.
For `Cc1ccc(Nc2n[nH]c(C)c2[N+](=O)[O-])cc1` the value was -38.4%.
As for `COc1cccc(CNC(=O)CN(C)S(=O)(=O)c2cccc3cccnc23)c1`, the inhibition was -2.3%.
`CN(C)c1nc2ncn(Cc3ccccc3)c2c(=O)[nH]1`: the inhibition is 5.2%.
The figure for `O=C(CCC(=O)NC1CCCCCC1)Nc1nnc(C(F)(F)F)s1` is -18.1%; for `Nc1c(C(=O)c2ccccc2)sc(Nc2ccccc2)c1S(=O)(=O)c1ccccc1` it is 52.2% (active); for `CC(C)c1ccc(/C=N/NC(=O)CC(=O)NCc2ccccc2)cc1` it is -41.2%.
For `CC1=C(C(=O)N(C)C)C(c2cccc(Cl)c2)NC(=O)N1` (stereo not drawn) the value was -23.2%; for `CCOc1ccc(S(=O)(=O)N(C)c2ccc(OCC(=O)NCCc3ccc(OC)cc3)cc2)cc1`, -14%.
The figure for `COc1ccc(N(Cc2ccccc2)N=O)cc1` is -31.8%; for `CCOc1ccc(/C=C2\SC(=S)NC2=O)cc1OC` it is -40.1%; for `COc1cc(/C=C/c2ccc3c(Br)cc(Br)c(O)c3n2)ccc1O` it is 79.9% (active).
As to `COc1ccc(-c2cc(C(F)(F)F)nc(S(=O)(=O)CCCC(=O)Nc3cc(C)on3)n2)cc1OC`, the inhibition was 32.1%.
Consider `COc1ccc(NC(=O)c2cc(S(=O)(=O)N(Cc3ccccc3)c3ccccc3)ccc2Cl)cn1`, for which the inhibition was 10.8%.
The figure for `O=C(NC(=S)Nc1nc(-c2cccc([N+](=O)[O-])c2)cs1)c1ccccc1Cl` is -36.4%; for `CC(C(=O)NC1CCCC1)N(C(=O)Cn1nnc(-c2ccc(F)cc2)n1)c1ccccc1F` (stereo not drawn) it is 82.7% (active); for `CCSc1nc2ccccc2n1CCOc1ccccc1` it is -22.7%.
For `O=C(C[N+]1(CC#Cc2ccccc2)CCCCC1)c1ccc(Cl)cc1` the value was -15.6%.
The figure for `O=C(CCl)N1c2ccccc2CCc2ccccc21` is 94.7% (active); for `CCNC(=O)NC(=O)C(C)OC(=O)c1oc2ccc(OC)cc2c1C` (stereo not drawn) it is 25.1%; for `Cn1nc(C(=O)NC2CCCN(Cc3ccccc3F)C2)c2ccccc2c1=O` (stereo not drawn) it is -20.9%.
Regarding `O=C(N/N=C/c1ccc(N2CCOCC2)cc1)c1ccccn1`, the inhibition was 0%.
As for `Cc1ccc(O)c(C(=O)c2cc(C#N)c(=O)n(Cc3ccccc3)c2)c1`, the inhibition was -10.3%.
As for `CCc1oc2ccccc2c1C(=O)CCN1CCCCC1`, the inhibition is 39.5%.
Take `Cc1ccc(C)c(OCC(O)CNC2CCCC2)c1` (stereo not drawn): the inhibition was -40.4%.
Regarding `O=C(NCc1nc(-c2ccc(C(F)(F)F)cc2)no1)Nc1cc(Cl)cc(Cl)c1`, the inhibition is 44.1% (active).
For `CC(C)Cn1c(N)c(C(=O)COC(=O)c2ccc(O)cc2)c(=O)n(C)c1=O` the value was -0.8%; for `COc1cc(S(=O)(=O)NCc2ccncc2)c(OC)cc1C`, -15.2%; for `CN(C)S(=O)(=O)c1cccc(NC(=S)N/N=C/c2ccc(O)c(O)c2O)c1`, 56.3% (active).
The figure for `Cc1c(CCC(=O)NCCC(=O)O)c(=O)oc2cc3occ(-c4ccccc4)c3cc12` is -7.4%.
On to `COC(=O)C(CC(=O)O)NCc1ccco1` (stereo not drawn), for which the inhibition is -10.9%.
The figure for `O=S(=O)(NN1CCOCC1)c1ccc(Cl)s1` is -37.6%; for `CC(NC(=S)Nc1ccc(OC(F)F)c(Cl)c1)C(C)(C)C` (stereo not drawn) it is -14.8%.
The figure for `COc1ccc(CNc2cc(NCCCO)c([N+](=O)[O-])c3nonc23)cc1` is 48.5% (active).
For `CN(c1ccccc1)S(=O)(=O)c1ccc(Cl)c(C(=O)Nc2nc3ccccc3[nH]2)c1` the value was 3.8%; for `COc1ccc(CCNc2oc(COc3ccccc3)nc2C#N)cc1`, -56.7%.
Regarding `Cn1ccnc1C(=O)c1ccc(N)cc1`, the inhibition is -32.6%.
Consider `N#Cc1ccccc1NC(=O)COC(=O)c1ccc(F)cc1F`, for which the inhibition was 2.3%.
The figure for `O=C(c1noc2c1CCc1ccccc1-2)N1CCc2ccccc2C1` is -25%; for `CSc1ccccc1C(=O)Nc1nc2ccccc2[nH]1` it is -46.1%.
Take `COc1ccc(C(=O)NCCCc2nc3ccccc3n2Cc2cc(C)ccc2C)cc1OC`: the inhibition is -28.5%.
The figure for `Cc1ccc(C2=NN(C(=O)CCl)C(c3ccco3)C2)o1` (stereo not drawn) is -45.6%.
The figure for `COc1cc(/C=C(/Sc2nnc(-c3ccc(F)cc3)o2)C(=O)O)ccc1OC(F)F` is -21.8%; for `COC(=O)c1ccc(C23CC4(C2)[C@H](CN(Cc2ccc(-c5ccccc5)cc2)[C@@H]4c2ccccc2)C3c2ccc(Cl)nc2)cc1` (stereo partly drawn) it is -11.8%; for `Cc1ccc(C2=Nn3c(COc4ccc(Cl)cc4)nnc3SC2CC(=O)O)cc1` (stereo not drawn) it is 3.6%.
For `NC(=O)COc1cccc(/C=N/NC(=O)c2ccc(-n3cccc3)cc2)c1` the value was 39.2% (active).
